The structures appear in SMILES notation. Activity calls are given as the source filed them. How the source made its calls: active means hit-call score of the fitted dose curve at least 0.9, where 1 is the maximum; inactive means score below 0.9.

This test can be described thus: APR_HepG2_p53Act_1hr: Apredica 1-hour HepG2 Assay for p53 Activation (AID 2282671). The conditions noted are these: high-content imaging, actives raise or lower the signal. The protocol: APR_HepG2_1hr is a cell-based, multiplexed-readout assay that uses HepG2, a human liver cell line, with measurements taken at 1 hour after chemical dosing in a 384-well plate.APR_HepG2_p53Act_1hr is one of 10 assay component(s) measured or calculated from the APR_HepG2_1hr assay. It is designed to make measurements of dna content, a form of viability reporter, as detected with fluorescence intensity signals by HCS Fluorescent Imaging technology.Data from the assay component APR_HepG2_p53Act_1hr was analyzed into 1 assay endpoint. This assay endpoint, APR_HepG2_p53Act_1hr, was analyzed with bidirectional fitting relative to DMSO as the negative control and baseline of activity. Using a type of viability reporter, measures of protein for gain or loss-of-signal activity can be used to understand the signaling at the pathway-level as they relate to the gene TP53. Furthermore, this assay endpoint can be referred to as a primary readout, because this assay has produced multiple assay endpoints where this one serves a signaling function. To generalize the intended target to other relatable targets, this assay endpoint is annotated to the dna binding intended target family, where the subfamily is tumor suppressor.
Cells were treated with dimethyl sulfoxide (DMSO) as a solvent control at a final concentration of 0.5% v/v or with compounds in DMSO with a resulting final DMSO concentration of 0.5% v/v. Compound treatment was done at concentrations of 0.39, 0.78, 1.56, 3.12, 6.24, 12.5, 25, 50, 100, and 200 uM in duplicate on each plate. Cells were treated with compounds for 1, 24, or 72 hr. Carbonyl […] m-chloro-phenylhydrazone (CCCP) and taxol were used as positive controls for mitochondrial function and cytoskeletal stability, respectively; DMSO served as the negative control for this experiment. Cells were fixed by the direct addition of 50 uL formaldehyde in Hank's Balanced Salt Solution (HBSS) to a final concentration of 3.7%. After incubation in the fixation medium for 30 min at room temperature (293-298 K), cells were rinsed twice with HBSS and treated with cell permeabilization buffer (16 uL of 0.5% Triton X-100) for 10 min at room temperature (293-298 K) before labeling. For mitochondrial membrane potential and mitochondrial measurements, pre-fixed cells were incubated with 50 uL of MitoTracker Red CMXRos (Invitrogen) at a concentration of 250 nM for 30 min before fixation. In the remaining cases, post-fixed cells were labeled by incubation with a multiplexed mixture of primary antibodies in HBSS for 60 min at room temperature (293-298 K) to detect immunoreactivity of c-Jun (1:500), phospho-histone H3 (1:100), phospho-histone H2A.x (1:200), p53 (1:400), alpha-tubulin (1:200) and Hoechst 33342 (2 ug/mL). Cells were labeled for multiplexed imaging on two separate plates: a) Hoechst 33342, MitoTracker Red, phospho-histone H3, and alpha-tubulin, and b) Hoechst 33342, phospho-histone H2A.x, and c-Jun. A final rinse with HBSS (50 uL) was performed before analysis. The primary and secondary antibodies for the proteins were phospho-histone H3 (rabbit anti-phospho-histone H3 and FITC-donkey anti-rabbit IgG), phospho-histone H2A.x (mouse anti-phospho-histone H2A.x and FITC-donkey anti-mouse IgG), c-Jun (rabbit anti-phospho-c-Jun and Cy3-donkey anti-rabbit IgG), p53 (sheep anti-p53 and Cy5-donkey anti-sheep IgG), alpha-tubulin (mouse anti-alpha-tubulin and Cy5-donkey anti-mouse IgG). These antibodies are available as the CellCiphr HepG2 assay kit (Millipore).Digital images of each well were captured using a Cellomics ArrayScan VTI (Thermo Scientific Cellomics) (0.8 NA objective, 0.63x optical coupler, and XF-93 filter set) at 20x magnification. The images were acquired using the autofocus feature of the ArrayScan instrument, which entails the following steps. First, the camera focuses on channel 1 (Hoechst 33342), where nuclei are identified. Second, a Z offset of 1 um is used for capturing mitochondria (MitoTracker Red). […]
As for `CCOP(=S)(OCC)Oc1cc(C)nc(C(C)C)n1`, the compound was called inactive. For the compound `CC[C@H](C)[C@H]1O[C@]2(C=C[C@@H]1C)C[C@@H]1C[C@@H](C/C=C(\C)[C@@H](O[C@H]3C[C@H](OC)[C@@H](O[C@H]4C[C@H](OC)[C@@H](NC)[C@H](C)O4)[C@H](C)O3)[C@@H](C)/C=C/C=C3\CO[C@@H]4[C@H](O)C(C)=C[C@@H](C(=O)O1)[C@]34O)O2`, the AC50 was 26.8 µM (active).

For the compound `CC(C)[C@H](C(=O)O[C@H](C#N)c1cccc(Oc2ccccc2)c1)c1ccc(Cl)cc1`, the outcome was inactive. Same read-out and setting: to `CCOP(=S)(OCC)OC(Cl)C(Cl)(Cl)Cl` (stereo not given) belongs “inactive”. Same read-out and setting: to `CCC(=O)Nc1ccc(Cl)c(Cl)c1` belongs “inactive”; to `CCOC(=O)CC(SP(=O)(OC)OC)C(=O)OCC` (stereo not given), “inactive”. Still for that read-out and setting: to `CNC(=O)Oc1cccc2c1OC(C)(C)O2` belongs “inactive”.

As for `CC(C)=CC1C(C(=O)OCN2C(=O)C3=C(CCCC3)C2=O)C1(C)C` (stereo not given), the compound was classed as inactive. Still for that read-out and setting: to `CON=C(C(=O)OC)c1ccccc1CON=C(C)c1cccc(C(F)(F)F)c1` belongs “inactive”; to `Cc1cc(C2CC2)nc(Nc2ccccc2)n1`, “inactive”; to `COP(=O)(OC)SCn1c(=O)oc2cc(Cl)cnc21`, “inactive”. On the same count and under the same terms, to `CN(C)C(=O)Nc1cccc(C(F)(F)F)c1` belongs “inactive”; to `S=C1NCCN1`, “inactive”. Same read-out and setting: to `CN1COCN(Cc2cnc(Cl)s2)C1=N[N+](=O)[O-]` belongs “inactive”; to `CCCCOC(=O)c1ccccc1C(=O)O`, “inactive”; to `CCOP(=S)(OCC)Oc1ccc2c(C)c(Cl)c(=O)oc2c1`, “inactive”. Regarding `CCNc1nc(Cl)nc(NC(C)(C)C#N)n1`, the compound was classed as inactive. The same measure, in the same setting: the result for `C[N+]1(C)CCCCC1` reads “inactive”; that for `CCc1cccc(C)c1N(C(=O)CCl)C(C)COC` (stereo not given), “inactive”. Still for that read-out and setting: to `FC(F)C(F)(F)OCC(Cn1cncn1)c1ccc(Cl)cc1Cl` (stereo not given) belongs “inactive”; to `C#CC(C)(C)NC(=O)c1cc(Cl)cc(Cl)c1`, “inactive”; to `CCCCN(CC)c1c([N+](=O)[O-])cc(C(F)(F)F)cc1[N+](=O)[O-]`, “inactive”. Still for that read-out and setting: the result for `CCCCOC(=O)[C@@H](C)Oc1ccc(Oc2ccc(C#N)cc2F)cc1` reads “inactive”.

As to `CCOP(=O)(OCC)Oc1cc(C)nc(C(C)C)n1`, the call was inactive. Still for that read-out and setting: to `CSc1nc(NC(C)C)nc(NC(C)C)n1` belongs “inactive”. Same read-out and setting: to `O=c1ccc(=O)[nH][nH]1` belongs “inactive”. The same measure, in the same setting: to `CCC(=NOC/C=C/Cl)C1=C(O)CC(C2CCOCC2)CC1=O` (stereo not given) belongs “inactive”. With `CCOP(=S)(Oc1cnc(C(C)(C)C)nc1)OC(C)C` (stereo not given), the compound was called inactive. Take `COc1cc(OC)nc(Sc2cccc(Cl)c2C(=O)O)n1`: the compound was classed as inactive. With `CCOP(=O)(NC(C)C)Oc1ccc(SC)c(C)c1` (stereo not given), the compound was called inactive. Same read-out and setting: to `CN(C)NC(=O)CCC(=O)O` belongs “inactive”; to `CCOC(=O)COc1cc(-c2nn(C)c(OC(F)F)c2Cl)c(F)cc1Cl`, “inactive”. The same measure, in the same setting: the result for `CNC(=O)ON=C(SC)C(=O)N(C)C` reads “inactive”. On the same count and under the same terms, to `CCCSP(=O)(OCC)Oc1ccc(Br)cc1Cl` (stereo not given) belongs “inactive”. Take `COc1cccc(C(=O)NN(C(=O)c2cc(C)cc(C)c2)C(C)(C)C)c1C`: the compound was classed as inactive. The same measure, in the same setting: the result for `COP(=O)(NC(C)=O)SC` (stereo not given) reads “inactive”; that for `CC(C1CC1)C(O)(Cn1cncn1)c1ccc(Cl)cc1` (stereo not given), “inactive”. The same measure, in the same setting: to `CC(Oc1cccc(Cl)c1)C(=O)O` (stereo not given) belongs “inactive”; to `CNc1cnn(-c2cccc(C(F)(F)F)c2)c(=O)c1Cl`, “inactive”; to `COP(=O)(OC)C(O)C(Cl)(Cl)Cl` (stereo not given), “inactive”.

Usually AC50 stands for the midpoint of the concentration-response curve, whichever way the signal moves.
